# Screen size: about 190,000 compounds; about 4,000 (2.1%) were called active. Cut-off read from the data, not from the text of the source: active = inhibition above about 58%; inactive = the rest, inconclusive results apart; tested in S. cerevisiae. The list comes from a sample in which actives are over-represented; it also holds similar structures and randomly drawn compounds.
# Test: growth inhibition of WT strain, primary screen, mitochondrial fusion inhibitor project, WT and mutant strains, chemical genetic (AID 1362)
# Conditions: mitochondrial fusion phenotypic screen, at 10 µM
# [1] = WT strain, growth inhibition, stronger effect = higher value
SMILES,inhibition [1],inhibition (mutant strain inhibition) [%]
C/C(N)=C(/C#N)C(=O)COC(=O)CNS(=O)(=O)c1ccc(C)cc1,-9.23% (inactive),5.26
C/C(=N\NC(=S)NC1CCCCC1)c1ccc(C)o1,76.5% (active),64.5
Fc1cccc(Cl)c1CSc1ccc(-c2ccco2)nn1,75.3% (active),67.7
Cc1cccc(NC(=S)NCc2ccc3[nH]c4c(c3c2)CCCC4)c1,75.3% (active),51.7
COc1cc(NS(=O)(=O)c2ccccc2)ccc1-n1nc(C)cc1C,-33.7% (inactive),2.02
CCOc1ccc(NC(=O)CCC(=O)n2nc(C)cc2C)cc1,-6.72% (inactive),-6.56
O=C(NCCN1CCOCC1)Nc1cccc(Cl)c1,-7.63% (inactive),-3.81
CCN1CCN(C(C(=O)NC2CCCC2)c2cc3c(cc2[N+](=O)[O-])OCO3)CC1 (centres undefined),2.26% (inactive),-2.37
COc1cccc(N2CCN(C(=O)Nc3ccc4c(c3)NC(=O)CO4)CC2)c1,43.7% (inactive),41.7
Cc1cccc(C2=N/C(=C/c3cccs3)C(=O)O2)c1,-7.49% (inactive),9.32
COc1ccc(OC)c(Cc2nnc(CCC(=O)NC3CCCC3)o2)c1,-6.11% (inactive),1.25
CN(NC(=O)C1CC(=O)N(c2ccccc2)C1)C1=NS(=O)(=O)c2ccccc21 (centres undefined),-6.62% (inactive),8.77
Cc1ccc(C(NC(=O)N2CCCC2)C(Cl)(Cl)Cl)cc1F (centres undefined),10.1% (inactive),18.2
CCOC(=O)c1sc(=NC(=O)/C=C/c2cccs2)n(C)c1C,11.4% (inactive),-7.32
S=c1[nH]nc(-c2ccccc2)n1/N=C/c1c[nH]c2ccccc12,1.16% (inactive),0
O=C(c1cc(Cl)cc(Cl)c1)N1CCC(=O)N(C(COCc2ccccc2)Cc2ccccc2)CC1 (centres undefined),71.4% (active),11.6
O=C(Nc1cccc(F)c1)N1C2CCC1CC(O)(c1cccnc1)C2 (centres undefined),-6.02% (inactive),-8.29
O=C(Nc1cccc(S(=O)(=O)N2CCCCC2)c1)c1ccc2c(c1)OCO2,9.86% (inactive),4.97
COc1ccccc1CNC(=O)CNC(=O)c1cn(-c2ccccc2OC)c(=O)c2ccccc12,-8.54% (inactive),3.48
CCN1CCN(CC(=O)c2cc(OC)c(OC)c(OC)c2)CC1,-2.06% (inactive),-0.71
O=C(CCCNS(=O)(=O)c1cccc2nsnc12)NCCN1CCN(c2ccccc2F)CC1,-5.33% (inactive),6.35
CNC(=O)CN1C(=O)c2ccccc2S1(=O)=O,12.2% (inactive),-7.85
COC(=O)C1C(=O)NCC1c1ccc(C)cc1 (centres undefined),19.4% (inactive),13.7
Cc1ccc(NC(=O)C(=O)NCC2CCN(C(=O)c3cccc([N+](=O)[O-])c3)CC2)cc1,2.01% (inactive),-12.9
COc1cccc(C(=O)N2CCCC(CCC(=O)NCc3ccc(F)c(F)c3)C2)c1 (centres undefined),-18.6% (inactive),0.91
CCOC(=O)c1cnc2[nH]c3ccccc3n2c1=O,2.43% (inactive),-12.9

SMILES,inhibition [1],inhibition (mutant strain inhibition) [%]
COCCNC(=S)Nc1cc(S(=O)(=O)N2CCOCC2)ccc1N1CCCCC1,22% (inactive),22.7
CC(C)NC(=S)N1CCN(C(c2ccccc2)c2ccccc2)CC1,64.7% (active),29.4
COc1cc(S(=O)(=O)N2CCOCC2)ccc1NC(=O)COc1ccc(N(C)S(=O)(=O)c2ccc(C)cc2)cc1,3.51% (inactive),-4.35
CCC1(C)Cc2c(sc3nc(SC)nc(N)c23)CO1 (centres undefined),-20.9% (inactive),-10.7
CCCn1c(=S)[nH]c2ccc(C(F)(F)F)cc21,2.77% (inactive),12.1
COc1cc(C)c(Cl)cc1S(=O)(=O)n1ccnc1,3.86% (inactive),-5.05
CS(=O)(=O)N1CCc2cc(C(=O)Nc3ccccc3)ccc21,-2.67% (inactive),-18.5
O=C(O)c1ccc(N/N=C/c2cn(-c3ccccc3)nc2-c2cccs2)cc1,25% (inactive),5.64
Cc1ccc(-n2c(SCC(=O)Nc3ncc(Cl)cc3Cl)nc3ccccc32)cc1,74.2% (active),43.6
COc1cc(CNCCN(C)C)ccc1OCc1c(F)cccc1Cl,-7.23% (inactive),10.9
O=C1c2ccccc2NC(c2ccccn2)N1NS(=O)(=O)c1ccccc1 (centres undefined),-4.85% (inactive),-14.2
O=[N+]([O-])c1ccc2[nH]c3c(c2c1)CCCC3O (centres undefined),-3.98% (inactive),12
Clc1ccccc1SCc1nc2ccccc2[nH]1,39.4% (inactive),35.4
c1ccc2c(NCC3CCCO3)nc(-c3ccncc3)nc2c1 (centres undefined),-20% (inactive),-11
COc1ccc(OC)c(C(=O)CSc2nnc(-c3cccs3)o2)c1,-7.87% (inactive),-26.6
O=C(c1ccccc1)c1ccc(OCC(O)CN2CCCC2)cc1 (centres undefined),-8.18% (inactive),5.68
O=C(N/N=C/c1cc2c(cc1Br)OCO2)C1COc2ccccc2O1 (centres undefined),29.9% (inactive),30
S=C(NCc1ccc(Cl)cc1)NC1CCCCC1,68% (active),50.3
CCOC(=O)C1CCCN(C(=O)c2cccc(S(=O)(=O)N3CCOCC3)c2)C1 (centres undefined),-0.28% (inactive),-18.7
CN(C)CCN=c1cc(-c2ccccc2)oc2ccc(Cl)cc12,10.8% (inactive),15.6
NS(=O)(=O)c1ccc(NC(=O)COC(=O)c2c3c(nc4ccccc24)/C(=C\c2ccc4c(c2)OCO4)CCC3)cc1,17.8% (inactive),-3.76
OC(CN=c1sc2ccccc2n1CC(O)COc1ccccc1)COc1ccccc1 (centres undefined),74.3% (active),39.9
O=C(O)CSc1nccc2ccccc12,-2.02% (inactive),-7.45
Cc1ccc(COc2ccc(C(=O)NN)cc2)cc1,18.5% (inactive),22.2
COc1ccc(Br)cc1CN(C)CC(=O)Nc1cc(Cl)cc(Cl)c1,64.1% (active),-2.55
COc1cccc(NC(=S)N(CCc2c(C)[nH]c3ccccc23)Cc2ccco2)c1,63.2% (active),-12.2

# Source: PubChem BioAssay AID1362 (SRMLSC, 2008)
